Experimental data from the supplement of paper PMC10849652.
Of roughly 7,900 targets only a part is listed; those with a hit were picked by preference. About 0.6% of all pairs of compound and target were hits. A number with no mark means an inactive call.

Columns and labels:
Assay in all cases: log2 fold change, soluble protein after heating vs DMSO (PISA); higher = thermal stabilisation; K562 cells, 10 uM, 30 min; active = over 0.2 and 3.5 SD of the protein, either way, in both replicates (recomputed)
[1] = compound: CC[C@@H]1C(=O)N(C)c2cnc(Nc3ccc(C(=O)NC4CCN(C)CC4)cc3OC)nc2N1C1CCCC1
Procedure, shortened: (§1)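 Soluble protein was quantified by TMTpro 16plex LC-MS/MS after channel sums were equalised. It was obtained as the supernatant after 21,000xg for 90 min from pooled aliquots of K562 cells (2×10^6 cells/mL, 10 μM compound, 30 min) heated for 3 min across 48°C-58°C and extracted in PBS with 0.5% NP-40 at 4°C. Thermal stability values are relative to control samples and come from duplicates. They are given as log2 fold changes.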

[2] = compound: CC[C@@H]1C(=O)N(C)c2cnc(Nc3ccc(C(=O)N[C@H]4CC[C@H](N5CCN(CC6CC6)CC5)CC4)cc3OC)nc2N1C(C)C [volasertib]
Procedure, shortened: as §1

[3] = compound: CC[C@H](C)N1C=C(C2=C(C=C(C=C21)C3=CN=C(C=C3)N4CCNCC4)C(=O)NCC5=C(C=C(NC5=O)C)C)C
Procedure, shortened: as §1

[4] = compound: CC[C@H](C)[C@@H](C(=O)N[C@@H]([C@@H](C)O)C(=O)N[C@@H](CC(C)C)C(=O)[C@]1(CO1)C)NC(=O)[C@H]([C@@H](C)CC)N(C)C(=O)C [epoxomicin]
Procedure, shortened: as §1

[5] = compound: CCn1c(C(=O)N(C2CC2)C2CC2)cc2c3c(ncn3C)c(Nc3cc(C)n(C)n3)nc21
Procedure, shortened: as §1

[6] = compound: CCn1cc(-c2ccnc3[nH]c(-c4cccc(CN(C)C)c4)cc23)c(-c2ccc(NC(=O)N(C)C)cc2)n1
Procedure, shortened: as §1

[7] = compound: CN(C)CC(=O)Nc1ccc2[nH]c(=O)c3ccccc3c2c1
Procedure, shortened: as §1

[8] = compound: CN(CCOC1=CC=C(C=C1)C[C@H]2C(=O)NC(=O)S2)C3=CC=CC=N3 (racemic) [rosiglitazone]
Procedure, shortened: as §1

[9] = compound: CN1C2=C(C3=C1C(=O)N(N=C3)CC4=CC(=CC=C4)N)SC(=C2)S(=O)C
Procedure, shortened: as §1

[10] = compound: CN1CCC(CNc2ccc3ncc(-c4cccc(OC(F)(F)F)c4)n3n2)CC1
Procedure, shortened: as §1

Chain of UniProt O95059 (O95059 whole entry, looked up): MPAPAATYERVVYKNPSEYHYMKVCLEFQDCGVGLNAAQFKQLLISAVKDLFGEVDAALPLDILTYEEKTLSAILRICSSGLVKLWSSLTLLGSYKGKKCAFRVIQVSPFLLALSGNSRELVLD
Chain of UniProt Q8NBX0 (Q8NBX0 whole entry, looked up): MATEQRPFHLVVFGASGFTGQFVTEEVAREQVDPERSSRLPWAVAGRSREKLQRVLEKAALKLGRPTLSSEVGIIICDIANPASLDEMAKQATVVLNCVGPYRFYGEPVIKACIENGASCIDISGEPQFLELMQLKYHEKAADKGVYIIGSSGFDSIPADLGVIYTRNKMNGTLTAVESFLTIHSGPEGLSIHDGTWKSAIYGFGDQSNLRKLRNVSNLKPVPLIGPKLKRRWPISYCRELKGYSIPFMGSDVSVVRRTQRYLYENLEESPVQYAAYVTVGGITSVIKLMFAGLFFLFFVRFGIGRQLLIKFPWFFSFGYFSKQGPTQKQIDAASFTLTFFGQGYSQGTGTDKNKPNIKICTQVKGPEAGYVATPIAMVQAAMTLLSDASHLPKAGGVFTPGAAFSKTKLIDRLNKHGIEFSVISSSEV
Chain of UniProt P61586 (P61586 whole entry, looked up): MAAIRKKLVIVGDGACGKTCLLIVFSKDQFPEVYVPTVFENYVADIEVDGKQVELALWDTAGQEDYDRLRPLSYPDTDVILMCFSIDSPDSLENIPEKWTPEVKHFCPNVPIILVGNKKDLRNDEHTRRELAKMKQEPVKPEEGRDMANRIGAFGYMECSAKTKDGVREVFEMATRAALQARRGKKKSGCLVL
Chain of UniProt Q9BY78 (Q9BY78 whole entry, looked up): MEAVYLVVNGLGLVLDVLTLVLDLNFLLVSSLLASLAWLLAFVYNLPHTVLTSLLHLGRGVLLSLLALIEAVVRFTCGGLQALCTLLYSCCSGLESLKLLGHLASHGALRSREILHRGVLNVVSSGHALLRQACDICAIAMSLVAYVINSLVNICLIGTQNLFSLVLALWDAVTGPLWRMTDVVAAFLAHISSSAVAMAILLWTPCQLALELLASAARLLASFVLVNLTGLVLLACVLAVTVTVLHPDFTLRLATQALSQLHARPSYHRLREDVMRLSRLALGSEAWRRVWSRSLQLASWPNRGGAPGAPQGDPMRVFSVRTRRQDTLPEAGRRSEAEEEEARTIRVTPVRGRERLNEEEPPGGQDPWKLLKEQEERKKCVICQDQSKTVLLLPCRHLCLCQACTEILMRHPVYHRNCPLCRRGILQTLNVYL
Chain of UniProt Q96NL6 (Q96NL6 whole entry, looked up): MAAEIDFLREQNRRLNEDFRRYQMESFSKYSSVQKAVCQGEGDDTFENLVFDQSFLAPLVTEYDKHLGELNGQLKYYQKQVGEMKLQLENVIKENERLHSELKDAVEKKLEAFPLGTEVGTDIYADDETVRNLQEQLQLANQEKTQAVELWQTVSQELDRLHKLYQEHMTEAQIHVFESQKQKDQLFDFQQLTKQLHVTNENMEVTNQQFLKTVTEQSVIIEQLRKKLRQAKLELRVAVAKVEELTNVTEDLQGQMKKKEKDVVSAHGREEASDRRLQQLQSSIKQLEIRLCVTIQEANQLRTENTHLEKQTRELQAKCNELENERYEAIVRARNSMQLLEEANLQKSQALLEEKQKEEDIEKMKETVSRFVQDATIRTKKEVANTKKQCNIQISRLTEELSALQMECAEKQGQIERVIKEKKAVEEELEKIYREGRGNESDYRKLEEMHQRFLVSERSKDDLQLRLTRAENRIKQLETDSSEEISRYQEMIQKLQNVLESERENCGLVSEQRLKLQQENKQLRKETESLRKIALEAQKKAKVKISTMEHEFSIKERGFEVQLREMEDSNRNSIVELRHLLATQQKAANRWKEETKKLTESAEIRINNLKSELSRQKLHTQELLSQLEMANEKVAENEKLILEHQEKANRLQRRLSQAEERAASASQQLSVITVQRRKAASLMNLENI
Chain of UniProt Q86X27 (Q86X27 whole entry, looked up): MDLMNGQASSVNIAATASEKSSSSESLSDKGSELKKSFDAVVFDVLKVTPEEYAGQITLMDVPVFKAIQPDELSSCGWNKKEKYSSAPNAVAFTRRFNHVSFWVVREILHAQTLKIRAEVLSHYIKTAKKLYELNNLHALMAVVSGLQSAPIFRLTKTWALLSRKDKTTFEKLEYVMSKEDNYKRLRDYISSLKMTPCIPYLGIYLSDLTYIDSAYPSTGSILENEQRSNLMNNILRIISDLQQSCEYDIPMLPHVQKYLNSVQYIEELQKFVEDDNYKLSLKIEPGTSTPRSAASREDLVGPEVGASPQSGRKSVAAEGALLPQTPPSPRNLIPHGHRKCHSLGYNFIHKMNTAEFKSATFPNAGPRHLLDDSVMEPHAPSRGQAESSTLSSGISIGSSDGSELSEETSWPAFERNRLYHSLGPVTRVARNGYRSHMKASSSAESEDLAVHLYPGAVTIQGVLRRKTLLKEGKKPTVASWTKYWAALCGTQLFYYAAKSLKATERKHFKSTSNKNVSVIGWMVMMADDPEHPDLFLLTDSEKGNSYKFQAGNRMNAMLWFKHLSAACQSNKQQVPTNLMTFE
Chain of UniProt Q8WXD2 (Q8WXD2 whole entry, looked up): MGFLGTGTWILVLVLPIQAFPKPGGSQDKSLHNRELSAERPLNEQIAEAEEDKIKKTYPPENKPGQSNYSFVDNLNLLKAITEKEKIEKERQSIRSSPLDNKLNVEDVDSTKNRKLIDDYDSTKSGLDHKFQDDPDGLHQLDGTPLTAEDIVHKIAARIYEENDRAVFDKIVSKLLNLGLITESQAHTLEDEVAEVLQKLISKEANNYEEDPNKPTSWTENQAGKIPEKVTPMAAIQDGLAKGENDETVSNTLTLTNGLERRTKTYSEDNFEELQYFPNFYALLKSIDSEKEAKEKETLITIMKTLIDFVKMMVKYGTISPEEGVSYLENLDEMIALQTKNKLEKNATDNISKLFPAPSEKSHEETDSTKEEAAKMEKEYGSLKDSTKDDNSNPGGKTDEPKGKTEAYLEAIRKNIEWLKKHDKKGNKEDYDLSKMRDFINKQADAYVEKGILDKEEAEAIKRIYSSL
Chain of UniProt Q5PRF9 (Q5PRF9 whole entry, looked up): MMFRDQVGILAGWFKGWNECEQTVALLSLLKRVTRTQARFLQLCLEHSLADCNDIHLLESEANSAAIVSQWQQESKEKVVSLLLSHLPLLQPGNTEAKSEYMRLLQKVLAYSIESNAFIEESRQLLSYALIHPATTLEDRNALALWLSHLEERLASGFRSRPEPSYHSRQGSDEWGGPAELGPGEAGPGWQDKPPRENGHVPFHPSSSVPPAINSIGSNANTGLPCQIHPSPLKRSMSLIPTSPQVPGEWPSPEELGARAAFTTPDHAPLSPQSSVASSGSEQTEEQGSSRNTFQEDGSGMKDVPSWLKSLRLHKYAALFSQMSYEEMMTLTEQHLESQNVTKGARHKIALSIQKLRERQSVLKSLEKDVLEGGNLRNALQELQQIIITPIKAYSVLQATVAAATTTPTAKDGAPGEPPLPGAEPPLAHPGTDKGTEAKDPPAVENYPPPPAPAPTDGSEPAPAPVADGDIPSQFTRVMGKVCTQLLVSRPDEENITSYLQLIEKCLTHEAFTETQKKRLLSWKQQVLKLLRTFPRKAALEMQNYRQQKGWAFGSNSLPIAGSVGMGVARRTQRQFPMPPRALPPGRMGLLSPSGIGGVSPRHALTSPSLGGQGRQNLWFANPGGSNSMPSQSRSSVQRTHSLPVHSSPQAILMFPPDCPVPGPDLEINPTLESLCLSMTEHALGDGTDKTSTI
Chain of UniProt Q9H2X9 (Q9H2X9 whole entry, looked up): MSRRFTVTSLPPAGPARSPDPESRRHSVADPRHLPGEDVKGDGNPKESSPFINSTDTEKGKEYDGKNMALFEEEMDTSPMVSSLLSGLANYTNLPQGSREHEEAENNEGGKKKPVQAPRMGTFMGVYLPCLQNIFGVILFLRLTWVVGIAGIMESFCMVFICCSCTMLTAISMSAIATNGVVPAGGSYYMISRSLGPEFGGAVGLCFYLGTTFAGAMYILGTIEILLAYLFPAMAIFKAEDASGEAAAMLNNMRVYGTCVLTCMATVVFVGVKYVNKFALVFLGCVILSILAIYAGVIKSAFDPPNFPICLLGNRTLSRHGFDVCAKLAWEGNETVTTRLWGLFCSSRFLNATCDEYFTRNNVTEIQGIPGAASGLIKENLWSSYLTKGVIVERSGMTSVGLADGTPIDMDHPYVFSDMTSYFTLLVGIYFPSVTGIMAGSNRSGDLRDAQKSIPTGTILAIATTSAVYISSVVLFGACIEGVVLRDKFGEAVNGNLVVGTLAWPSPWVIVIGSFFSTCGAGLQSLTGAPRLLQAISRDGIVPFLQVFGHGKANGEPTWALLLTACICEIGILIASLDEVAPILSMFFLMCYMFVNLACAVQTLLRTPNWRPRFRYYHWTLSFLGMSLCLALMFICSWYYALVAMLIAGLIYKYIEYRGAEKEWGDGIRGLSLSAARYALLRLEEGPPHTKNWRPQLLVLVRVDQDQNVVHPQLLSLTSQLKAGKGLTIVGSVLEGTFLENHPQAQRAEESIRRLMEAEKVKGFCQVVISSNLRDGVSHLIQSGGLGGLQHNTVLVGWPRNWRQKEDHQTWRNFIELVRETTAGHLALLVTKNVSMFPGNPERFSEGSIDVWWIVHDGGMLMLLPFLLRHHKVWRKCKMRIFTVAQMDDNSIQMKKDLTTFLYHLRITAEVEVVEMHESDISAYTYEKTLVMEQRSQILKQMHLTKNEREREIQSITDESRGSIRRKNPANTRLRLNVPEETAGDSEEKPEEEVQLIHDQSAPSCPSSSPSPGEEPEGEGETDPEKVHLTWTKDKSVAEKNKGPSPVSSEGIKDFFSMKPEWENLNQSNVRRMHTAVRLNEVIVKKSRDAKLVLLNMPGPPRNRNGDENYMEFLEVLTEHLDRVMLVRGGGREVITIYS
Chain of UniProt O75446 (O75446 whole entry, looked up): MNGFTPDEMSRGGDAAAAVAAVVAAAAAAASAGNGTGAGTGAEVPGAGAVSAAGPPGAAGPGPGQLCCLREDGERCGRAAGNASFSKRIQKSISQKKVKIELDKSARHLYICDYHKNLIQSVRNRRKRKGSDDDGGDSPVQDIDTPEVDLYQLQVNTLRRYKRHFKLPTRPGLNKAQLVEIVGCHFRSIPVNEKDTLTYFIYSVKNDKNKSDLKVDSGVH

Row | Target | log2 fold change [1] | log2 fold change [2] | log2 fold change [3] | log2 fold change [4] | log2 fold change [5] | log2 fold change [6] | log2 fold change [7] | log2 fold change [8] | log2 fold change [9] | log2 fold change [10]
1 | RPS19 (UniProt P39019) | 0.147 | 0.319 | 0.008 | -0.115 | 0.041 | 0.091 | -0.073 | -0.063 | 0.147 | 0.121
2 | SF3B5 (UniProt Q9BWJ5) | 0.089 | -0.14 | -0.057 | 0.426 (active) | 0.042 | 0.035 | 0.006 | -0.044 | 0.082 | 0.035
3 | SCCPDH (UniProt Q8NBX0) | 0.083 | 0.158 | -0.06 | -0.024 | 0.008 | -0.07 | 0.039 | 0.022 | -0.194 | 0.216
4 | RDH13 (UniProt Q8NBN7) | -0.154 | -0.06 | 0.06 | 0.022 | 0.009 | -0.058 | 0.051 | 0.013 | -0.059 | -0.318 (active)
5 | RPS9 (UniProt P46781) | 0.203 | 0.339 | 0.02 | -0.24 | 0.025 | 0.088 | -0.095 | -0.078 | 0.174 | 0.146
6 | RAC3 (UniProt P60763) | 0.039 | 0.075 | -0.082 | -0.008 | 0.051 | -0.149 | 0 | 0 | -0.095 | 0.035
7 | SCG3 (UniProt Q8WXD2) | 0.04 | 0.134 | -0.013 | -0.119 | 0.048 | 0.035 | -0.099 | -0.027 | -0.116 | 0.6 (active)
8 | RHOA (UniProt P61586) | -0.098 | 0.134 | 0.065 | 0.049 | 0.024 | 0.071 | -0.025 | -0.057 | -0.037 | 0.01
9 | SDCBP isoform 2 (UniProt O00560) | -0.015 | -0.221 | -0.021 | 0.056 | -0.068 | -0.234 | – | 0.105 | -0.196 | -0.208
10 | RBBP6 (UniProt Q7Z6E9) | -0.061 | -0.068 | 0.013 | -0.001 | -0.023 | -0.003 | 0.024 | 0.014 | – | -0.014
11 | SH2D1B (UniProt O14796) | -0.068 | -0.029 | 0.095 | 0.168 | 0.092 | -0.068 | -0.025 | – | 0.235 | -0.174
12 | SCYL3 isoform 2 (UniProt Q8IZE3) | -0.114 | -0.327 (active) | 0.047 | 0.058 | 0.034 | -0.101 | -0.021 | -0.012 | -0.05 | -0.015
13 | RPP14 (UniProt O95059) | 0.079 | 0.07 | -0.048 | -0.06 | 0.013 | 0.08 | -0.04 | -0.021 | -0.076 | 0.244 (active)
14 | RICTOR isoform 3 (UniProt Q6R327) | -0.271 | -0.758 (active) | -0.033 | 0.064 | -0.585 | -0.083 | – | – | 0.265 | -0.169
15 | RPS12 (UniProt P25398) | 0.108 | 0.219 | 0.038 | -0.021 | -0.002 | 0.063 | -0.028 | -0.037 | 0.064 | 0.079
16 | RPS5 (UniProt P46782) | 0.103 | 0.337 | 0.065 | -0.079 | 0.025 | 0.059 | -0.036 | -0.073 | 0.089 | 0.044

Row | Target | log2 fold change [1] | log2 fold change [2] | log2 fold change [3] | log2 fold change [4] | log2 fold change [5] | log2 fold change [6] | log2 fold change [7] | log2 fold change [8] | log2 fold change [9] | log2 fold change [10]
17 | RAD50 isoform 2 (UniProt Q92878) | -0.069 | -0.228 (active) | 0.041 | 0.041 | -0.012 | -0.001 | 0.025 | 0.031 | -0.03 | -0.074
18 | SH3GLB2 (UniProt Q9NR46) | -0.148 | -0.378 (active) | 0.072 | 0.041 | -0.058 | -0.101 | 0.033 | 0.041 | 0.016 | -0.254
19 | SERINC1 (UniProt Q9NRX5) | 0.001 | 0.025 | -0.223 | -0.034 | 0.019 | – | -0.023 | -0.051 | -0.194 | –
20 | SAP30 (UniProt O75446) | – | 0.042 | -0.039 | -0.109 | 0.115 | -0.051 | 0.013 | – | 0.175 | 0.064
21 | SCO2 (UniProt O43819) | -0.109 | -0.346 | – | -0.055 | 0.042 | -0.051 | 0.039 | 0.034 | -0.014 | -0.187
22 | RAF1 isoform 2 (UniProt P04049) | 0.135 | -0.361 | – | -0.003 | 0.034 | -0.241 | 0.028 | 0.042 | -0.129 | -0.222
23 | SAFB2 (UniProt K7EQU4) | – | – | -0.095 | -0.11 | – | – | – | -0.269 | – | –
24 | SLC12A5 (UniProt Q9H2X9) | -0.007 | -0.033 | – | -0.162 | 0.002 | – | -0.013 | -0.022 | 0.316 | –
25 | SAMD4B (UniProt Q5PRF9) | – | 0.078 | -0.047 | 0.02 | -0.124 | 0.023 | – | -0.008 | 0.089 | -0.308
26 | RALGPS2 (UniProt Q86X27) | 0.139 | – | – | -0.247 | 0.145 | -0.203 | -0.059 | -0.082 | 0.137 | 0.082
27 | RNF167 (UniProt Q9H6Y7) | – | 0.003 | -0.043 | 0.039 | 0.103 | 0.057 | -0.008 | -0.019 | 0.05 | -0.097
28 | RNF220 isoform 3 (UniProt Q5VTB9) | – | -0.31 | – | – | -0.001 | – | – | – | – | –
29 | SCLT1 (UniProt Q96NL6) | – | – | -0.066 | – | – | -0.116 | -0.013 | 0.01 | -0.089 | -0.029
30 | SEPTIN5 (UniProt G3XAH0) | – | 0.097 | 0.074 | 0.049 | -0.021 | 0.211 | 0.011 | 0.056 | -0.079 | 0.075
31 | RNF26 (UniProt Q9BY78) | – | – | – | – | – | 0.077 | 0.017 | -0.131 | – | -1.04 (active)
